Assay in all cases: NCI-60 one-dose screen, 48 h (100 = growth as untreated, 0 = no growth, -100 = all killed)
The subject of assay [1] is NCI-H23 lung. Particulars: 10 µM unless noted.
Assay [2] has as its system NCI-H226 lung. The settings on record: 10 µM unless noted.
The subject of assay [3] is NCI-H322M lung. Particulars: 10 µM unless noted.
For assay [4], the system named is HOP-62 NSCLC. The settings on record: 10 µM unless noted.
In assay [5] the test system is NCI-H460 lung. Particulars: 10 µM unless noted.
Assay [6] deals with HOP-92 NSCLC. Particulars: 10 µM unless noted.
Assay [7] relates to NCI-H522 lung. Particulars: 10 µM unless noted.
The subject of assay [8] is A549/ATCC NSCLC. Particulars: 10 µM unless noted.
Assay [9] concerns 786-0 renal. Particulars: 10 µM unless noted.
For assay [10], the system named is COLO 205 colon. The settings on record: 10 µM unless noted.
The subject of assay [11] is DU-145 prostate. Particulars: 10 µM unless noted.
The subject of assay [12] is K-562 leukemia. Particulars: 10 µM unless noted.
For assay [13], the system named is MALME-3M melanoma. The settings on record: 10 µM unless noted.
Assay [14] concerns MDA-MB-231 breast. The settings on record: 10 µM unless noted.
Assay [15] has as its system RXF 393 renal. Particulars: 10 µM unless noted.
For assay [16], the system named is SF-268 CNS. The settings on record: 10 µM unless noted.
In assay [17] the test system is SF-295 CNS. The settings on record: 10 µM unless noted.
In assay [18] the test system is SF-539 CNS. The settings on record: 10 µM unless noted.
Assay [19] deals with UACC-257 melanoma. Particulars: 10 µM.
Assay [20] has as its system M14 melanoma. Particulars: 10 µM unless noted.

Drawing on PubChem BioAssay (NCI), this text covers growth for 8 compounds.

The panel holds about 83,000 compounds, 20% with a hit somewhere; the sample as a whole holds those more often.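 96-well plates, one dose, 48 hours. Percent growth reported; active if below 10.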 Values without a mark were called inactive. The source made the active and inactive calls.

Regarding `N#Cc1c(-c2ccccc2)cc(-c2c[nH]c3ccccc23)nc1-c1c[nH]c2ccccc12`, the growth in [1] is 95.6%; in [2], 89.9%; in assay [3], 105%; in assay [4], 92.7%; in assay [5], 106%; in assay [6] it was 92.1%. For the same compound, the growth in assay [7] is 97.1%; in assay [8] it was 98.7%; in assay [9], 102%; in assay [10] it was 108%; in assay [11], 108%; in [12], 101%. In addition, the growth in [13] is 99.8%; in assay [14] it was 92.6%; in [15], 95%; in [16], 96.1%; in assay [17], 96.4%; in [18] it was 98.6%. Moreover, the growth in assay [19] was 107%; in assay [20], 101%.
As for `COc1cc2oc(-c3cccc(NC(=O)c4cc(NC(=O)[C@H](C)NC(=O)OC(C)(C)C)ccc4C)c3)cc(=O)c2c(OC)c1OC`, the growth in [1] was 63.8%; in assay [2], 80.6%; in assay [3] it was 86.2%; in [4] it was 84.5%; in assay [5] it was 61.5%; in assay [6] it was -0.546% (active). Besides, the growth in assay [7] is 72.2%; in assay [8], 80.5%; in assay [9], 77.5%; in [10], 67.7%; in assay [11], 62.2%; in [12], 47.4%. The growth in assay [13] was 92.5%; in assay [14] it was 65.1%; in [15], 67.7%; in assay [16], 79.4%; in [17] it was 65.5%; in [18], 79.4%. The growth in assay [19] is 118%; in [20], 97.9%.
On to `O=C(COc1ccc(/C=C2\SC(=O)NC2=O)cc1)Nc1ccc(C(=O)/C=C/c2cc3ccccc3nc2Cl)cc1`, for which the growth is 65.3% in [1]; 74.9% in [2]; 97.8% in assay [3]; 103% in assay [4]; 86% in [5]; 88.2% in assay [6]. Moreover, the growth in [7] is 65.8%; in assay [8], 78.6%; in [9], 83.6%; in assay [10] it was 96.3%; in assay [11], 88.7%; in [12], 41%. The growth in [13] was 98.5%; in assay [14], 86.6%; in [15], 1.92% (active); in [16] it was 78.2%; in [17] it was 75.6%; in assay [18], 81.5%. Further, the growth was 75.3% in [19] and 80% in assay [20].
As to `CCCCOc1ccc(S(=O)(=O)N2CCN(c3nccc(N4CCOCC4)n3)CC2)cc1`, the growth in [1] was 44.2%; in assay [2], 58.3%; in assay [3], 45.1%; in assay [4], 88.9%; in [5], 16%; in [6], 14.3%. Further, the growth was 81% in assay [7]; 28.9% in assay [8]; 39.1% in [9]; 77.3% in [10]; 20.3% in assay [11]; 50.8% in [12]. The growth in assay [13] is 97.6%; in assay [14], 21.5%; in [15] it was 52.3%; in assay [16], 13.3%; in assay [17], -40.2% (active); in assay [18], 65.3%. The growth was 12% in assay [19] and 18.6% in assay [20].
As to `O=S(=O)(Nc1ccc(I)c(Cl)c1)c1ccc(-c2cnc(C3CC3)o2)cc1`, the growth in [1] is 33.8%; in assay [2], 41.9%; in assay [3] it was 46%; in assay [4], 29%; in [5], 12.6%; in assay [6], 49%. Moreover, the growth was 24.7% in assay [7]; 50.3% in [8]; 41.7% in assay [9]; 12% in assay [10]; 19.5% in assay [11]; 9.83% (active) in assay [12]. Also, the growth was 49.4% in assay [13]; 44.8% in assay [14]; 2.46% (active) in assay [15]; 59.4% in [16]; 12.2% in assay [17]; 10.9% in assay [18]. Besides, the figures for the growth in assay [19] and in [20] were 69.9% and 20.9%, respectively.
As to `CC(=O)Oc1ccc(CCN2C(=O)CSC2=S)cc1`, the growth was 101% in assay [1]; 89.4% in assay [2]; 99.8% in [3]; 111% in assay [4]; 101% in [5]; 53.7% in [6]. For the same compound, the growth is 61.7% in assay [7]; 106% in assay [8]; 79.7% in assay [9]; 115% in assay [10]; 11% in assay [11]; 57.2% in [12]. Further, the growth in assay [13] is 83.2%; in [14], 64.4%; in assay [15], 69.8%; in [16], 92.1%; in [17] it was 103%; in assay [18], 85.2%. For the same compound, the growth was 95.9% in assay [19] and 85.7% in [20].
For the compound `CN(C)c1ccc(/C=N/Nc2nc(N/N=C/c3ccc(N(C)C)cc3)nc(N3CCOCC3)n2)cc1`, the growth in assay [1] was 99.3%; in [2] it was 93.5%; in assay [3], 100%; in [4], 106%; in [5], 16.7%; in [6], 109%. Further, the growth is 98.9% in [7]; 74.9% in [8]; 84.6% in [9]; 108% in assay [10]; 92.7% in [11]; 6.35% (active) in assay [12]. The growth in assay [13] is 114%; in assay [14], 99.5%; in [15] it was 93.1%; in assay [16] it was 97.8%; in [17] it was 13.8%; in assay [18] it was 96.7%. Also, the growth in assay [19] and in assay [20] was 103% in each case.
As for `Oc1ccc(CSc2nnc(-c3ccc(Br)cc3)n2-c2ccccc2)c2cccnc12`, the growth was 38.2% in assay [1]; 44.7% in assay [2]; 52.4% in assay [3]; 16.1% in assay [4]; 7.57% (active) in assay [5]; 31.9% in assay [6]. Further, the growth is 28.5% in [7]; 26.3% in assay [8]; 43.2% in assay [9]; 99.6% in assay [10]; 39.2% in [11]; 15.8% in assay [12]. Also, the growth in [13] was 52%; in assay [14] it was 59.2%; in assay [15], 71.5%; in [16], 32.7%; in assay [17] it was 6.74% (active); in [18] it was 16.8%. In addition, the growth in assay [19] was 25.2%; in [20] it was 30.1%.
